Experimental findings from PubChem BioAssay (EPA / NIEHS) are described below.

For assay [1], the target named is Bile acid receptor (Homo sapiens) (UniProt Q96RI1). Kind of assay: ATG_FXR_TRANS: Attagene TRANS-FACTORIAL HepG2 Assay for Farnesoid X Receptor (FXR) (AID 2282979; active = hit-call score of the fitted dose curve at least 0.9, where 1 is the maximum;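 also: hits raise reporter mRNA above DMSO so AC50 marks FXR activation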). The following applies: HepG2 Attagene TRANS FXR-GAL4 reporter transcription. The procedure, abridged: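 Read-out: fluorescent reporter transcripts quantified by capillary electrophoresis after RT-PCR of total RNA. Source cells were HepG2 transiently carrying chimeric NR-GAL4 plus GAL4-UAS reporter units, dosed 24 h. Activity fitted upward relative to DMSO baseline.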
Bile acid receptor (Homo sapiens), sequence (Q96RI1 whole entry, looked up, the tested form may be a part): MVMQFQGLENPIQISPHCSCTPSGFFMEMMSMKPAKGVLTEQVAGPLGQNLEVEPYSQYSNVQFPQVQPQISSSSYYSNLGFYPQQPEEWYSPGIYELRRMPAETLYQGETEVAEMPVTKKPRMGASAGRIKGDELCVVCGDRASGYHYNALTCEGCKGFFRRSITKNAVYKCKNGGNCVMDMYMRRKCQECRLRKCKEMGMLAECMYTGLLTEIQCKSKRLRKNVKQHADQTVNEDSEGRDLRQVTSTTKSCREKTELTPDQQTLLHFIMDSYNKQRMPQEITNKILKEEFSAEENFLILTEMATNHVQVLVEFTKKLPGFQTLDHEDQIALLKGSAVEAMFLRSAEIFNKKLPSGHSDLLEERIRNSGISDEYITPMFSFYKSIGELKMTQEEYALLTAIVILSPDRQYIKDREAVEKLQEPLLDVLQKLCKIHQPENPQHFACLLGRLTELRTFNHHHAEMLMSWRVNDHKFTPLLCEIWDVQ

Assay [2] addresses Transcriptional activator Myb (Homo sapiens) (UniProt P10242). In words: ATG_Myb_CIS: Attagene CIS-FACTORIAL HepG2 Assay for human Myeloblastosis (Myb) Proto-Oncogene Transcription Factor (AID 2282986). Particulars: HepG2 Attagene CIS-FACTORIAL Myb reporter transcription; actives raise or lower the signal. The procedure, abridged: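 Multiplexed cis-reporter system in HepG2: transient transfection, 24 h treatment, mRNA readout by RT-PCR and capillary electrophoresis. Both increases and decreases are scored versus DMSO negative control.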

For assay [3], the target named is Nuclear respiratory factor 1 (Homo sapiens) (UniProt Q16656). In words: ATG_NRF1_CIS: Attagene CIS-FACTORIAL HepG2 Assay for human Nuclear Respiratory Factor 1 (NRF1) Orphan Gene (AID 2282987). Particulars: HepG2 NRF1 cis-element reporter, Attagene multiplex; actives raise or lower the signal. The procedure, abridged: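 Endogenous factor activity was captured via cis-element-driven reporter transcripts in HepG2 cells. Following 24 h chemical treatment, transcripts were quantified by RT-PCR and capillary electrophoresis.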
Nuclear respiratory factor 1 (Homo sapiens), sequence (Q16656 whole entry, looked up): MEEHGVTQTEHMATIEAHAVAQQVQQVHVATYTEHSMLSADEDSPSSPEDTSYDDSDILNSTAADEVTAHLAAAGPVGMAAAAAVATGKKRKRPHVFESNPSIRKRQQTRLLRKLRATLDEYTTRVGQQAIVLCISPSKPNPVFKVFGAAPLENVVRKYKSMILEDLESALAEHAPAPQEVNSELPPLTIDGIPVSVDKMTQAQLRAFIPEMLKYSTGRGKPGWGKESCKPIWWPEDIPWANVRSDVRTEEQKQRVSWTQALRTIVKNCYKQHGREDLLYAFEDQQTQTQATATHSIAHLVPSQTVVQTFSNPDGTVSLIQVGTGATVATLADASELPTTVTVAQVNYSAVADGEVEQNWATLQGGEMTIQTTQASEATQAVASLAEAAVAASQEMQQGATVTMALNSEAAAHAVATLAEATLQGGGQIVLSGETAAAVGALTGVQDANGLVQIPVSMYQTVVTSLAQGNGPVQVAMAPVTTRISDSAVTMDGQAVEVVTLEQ

Assay [4] is described as follows: ATG_NFI_CIS: Attagene CIS-FACTORIAL HepG2 Assay for human Nuclear Factor I (NFI) (AID 2282989). The following applies: HepG2 cis-regulatory reporter, NFI response element transcription; actives raise or lower the signal. The procedure, abridged:
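Transfected HepG2 liver cells, exposed 24 h, supplied total RNA for oligo(dT) reverse transcription and reporter-specific PCR. Labelled, HpaI-cut fragments were sized by capillary electrophoresis; DMSO set the baseline for bidirectional fitting.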

Assay [5] addresses Myc proto-oncogene protein (Homo sapiens) (UniProt P01106). Kind of assay: ATG_Myc_CIS: Attagene CIS-FACTORIAL HepG2 Assay for human Myelocytomatosis (Myc) Proto-Oncogene Transcription Factor (AID 2282990). The following applies: HepG2, Attagene cis-reporter transcription factor activity; actives raise or lower the signal. The procedure, abridged: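 HepG2, transient MRTU transfection (cis promoters, endogenous TFs); 24 h dosing; TriZol RNA → oligo(dT) RT → PCR → 6-FAM primer extension → HpaI cut → CE. Bidirectional fit vs DMSO.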

Assay [6] can be described thus: ATG_NF_kB_CIS: Attagene CIS-FACTORIAL HepG2 Assay for human Nuclear Factor Kappa B (NF-kB) (AID 2282991). Particulars: HepG2 Attagene cis-factorial NF-kB reporter mRNA; actives raise or lower the signal. The procedure, abridged:
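After 24 h compound incubation, transfected HepG2 cells yield total RNA; reporter cDNA is PCR-amplified, end-labelled with 6-FAM, HpaI-digested and analysed on a genetic analyser. Endogenous factor activity, DMSO-referenced bidirectional fit.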

Assay [7] is described as follows: ATG_NRF2_ARE_CIS: Attagene CIS-FACTORIAL HepG2 Assay for human Nuclear Factor Erythroid 2 Related Factor 2 (NFR2) response to Antioxidant Response Elements (ARE) (AID 2282992).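 As to AC50: reporter mRNA level measured by RT-PCR and capillary electrophoresis fluorescence.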 The following applies: HepG2 Attagene ARE/NRF2 reporter, transcription factor activity; actives raise or lower the signal. In outline: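 Cis-factorial assay: transfected HepG2 reporter library, 24 h dosing, mRNA readout via RT-PCR/CE; DMSO-referenced bidirectional analysis.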

Assay [8] in a line: ATG_Oct_MLP_CIS: Attagene CIS-FACTORIAL HepG2 Assay for human Octamer-Binding Transcription Factor (Oct) (AID 2282993). The following applies: HepG2 Attagene cis-factorial Oct reporter, mRNA; actives raise or lower the signal. In outline: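 Using HepG2 cells bearing transfected cis-reporter constructs, mRNA induction was read after 24 h by fluorescent RT-PCR and capillary electrophoresis, with DMSO defining baseline for gain- or loss-of-signal fits.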

Assay [9] concerns the target Cellular tumor antigen p53 (Homo sapiens) (UniProt P04637). In words: ATG_p53_CIS: Attagene CIS-FACTORIAL HepG2 Assay for human p53 Transcription Factor (AID 2282994). Particulars: HepG2 p53 cis-element reporter, Attagene mRNA; actives raise or lower the signal. In outline:
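Using HepG2 hepatoma cells carrying cis-acting multiplexed reporters, mRNA induction is detected after a 24 h exposure. Gain- and loss-of-signal responses are fitted relative to DMSO-treated cells.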

The target of assay [10] is Oxysterols receptor LXR-alpha (Homo sapiens) (UniProt Q13133). In words: ATG_LXRa_TRANS: Attagene TRANS-FACTORIAL HepG2 Assay for human Liver X Receptor alpha (LXRa) (AID 2282980; active = hit-call score of the fitted dose curve at least 0.9, where 1 is the maximum). Particulars: HepG2 Attagene TRANS reporter, LXRa transactivation. The procedure, abridged: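 Read-out: reporter transcript levels by RT-PCR plus capillary electrophoresis, fluorescence intensity. Transiently transfected HepG2, exogenous NR-GAL4 chimera, GAL4-UAS reporters; 24 h compound exposure. Activity = increase over DMSO negative control.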
Oxysterols receptor LXR-alpha (Homo sapiens), sequence (Q13133 whole entry, looked up, the tested form may be a part): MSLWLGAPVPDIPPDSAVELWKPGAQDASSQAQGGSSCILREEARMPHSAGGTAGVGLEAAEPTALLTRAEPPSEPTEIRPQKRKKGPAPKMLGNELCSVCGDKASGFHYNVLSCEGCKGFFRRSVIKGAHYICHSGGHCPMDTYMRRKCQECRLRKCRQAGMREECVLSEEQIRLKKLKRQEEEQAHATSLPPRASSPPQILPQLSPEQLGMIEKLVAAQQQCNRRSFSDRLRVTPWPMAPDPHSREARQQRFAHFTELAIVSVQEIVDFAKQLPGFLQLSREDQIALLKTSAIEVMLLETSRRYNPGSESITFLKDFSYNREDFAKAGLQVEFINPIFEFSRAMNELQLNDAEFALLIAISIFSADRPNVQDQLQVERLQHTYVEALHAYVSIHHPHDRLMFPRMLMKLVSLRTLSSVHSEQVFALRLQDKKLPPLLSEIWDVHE

Assay [11] addresses Oxysterols receptor LXR-beta (Homo sapiens) (UniProt P55055). In words: ATG_LXRb_TRANS: Attagene TRANS-FACTORIAL HepG2 Assay for human Liver X Receptor beta (LXRb) (AID 2282981; active = hit-call score of the fitted dose curve at least 0.9, where 1 is the maximum). Particulars: HepG2 Attagene TRANS GAL4-LXRb reporter, mRNA. In outline: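 Cells: HepG2, transiently transfected with GAL4-UAS reporter units plus LXRb-Gal4 fusion. Treatment: 24 h. Detection: reporter mRNA by RT-PCR, 6-FAM labelling, HpaI digestion, capillary electrophoresis.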

The nature of assay [12]: ATG_M_06_TRANS: Attagene TRANS-FACTORIAL HepG2 Assay for M06 Transcription Factor (Internal Marker) (AID 2282983; active = hit-call score of the fitted dose curve at least 0.9, where 1 is the maximum). The following applies: HepG2 Attagene TRANS M06 internal marker reporter. The procedure, abridged: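 After a 24 h chemical treatment of transfected HepG2, RNA underwent DNase I treatment, reverse transcription and reporter-specific PCR; labelled, HpaI-digested products were sized by capillary electrophoresis. Signal increase relative to DMSO defined activity.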

Assay [13] concerns the target Nuclear receptor subfamily 4 group A member 2 (Homo sapiens) (UniProt P43354). In words: ATG_NURR1_TRANS: Attagene TRANS-FACTORIAL HepG2 Assay for human Nuclear Receptor Related Protein 1 (NURR1) (AID 2282985; active = hit-call score of the fitted dose curve at least 0.9, where 1 is the maximum). Particulars: HepG2 Attagene TRANS reporter, mRNA readout. In outline: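 Cells: HepG2, transiently transfected. Exposure: 24 h. Detection: fluorescence of labelled RT-PCR products separated by capillary electrophoresis; upward fit versus DMSO.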

A short description of assay [14]: BSK_3C_TissueFactor: BioMAP Diversity Plus: 3C Assay for Tissue Factor Biomarker Activity (AID 2282997). The following applies: BioMAP 3C HUVEC, tissue factor biomarker readout; actives raise or lower the signal. The procedure, abridged: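 Human vascular primary cells (umbilical vein endothelium) received test chemical; Tissue Factor was determined by ELISA at 24 h, and both gain and loss of signal versus DMSO were fitted.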

Assay [15] is described as follows: BSK_3C_uPAR: BioMAP Diversity Plus: 3C Assay for Urokinase-type plasminogen activator receptor (uPAR) Biomarker Activity (AID 2282998). Particulars: BioMAP 3C HUVEC, uPAR biomarker ELISA; actives raise or lower the signal. In outline:
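In this endothelial cell-based assay, human umbilical vein primary cells were treated with chemicals and harvested at 24 h. uPAR was quantified using ELISA, with gains or losses fitted relative to DMSO controls.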
On the technique in general: An ELISA detects its analyte on a solid surface through an enzyme-linked reagent.

The nature of assay [16]: BSK_3C_VCAM1: BioMAP Diversity Plus: 3C Assay for Vascular cell adhesion molecule 1 (VCAM1) Biomarker Activity (AID 2282999). The following applies: BioMAP 3C HUVEC, VCAM1 ELISA, cytokine-stimulated; actives raise or lower the signal. The procedure, abridged:
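Endothelial cells from human umbilical vein are treated with test chemical. At 24 h, VCAM-1 is measured by ELISA, and responses in either direction are fitted relative to DMSO.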

Assay [17] addresses Hepatocyte nuclear factor 4-alpha (Homo sapiens) (UniProt P41235). Kind of assay: ATG_HNF4a_TRANS: Attagene TRANS-FACTORIAL HepG2 Assay for human Hepatocyte Nuclear Factor 4 alpha (HNF4a) (AID 2282982; active = hit-call score of the fitted dose curve at least 0.9, where 1 is the maximum). The following applies: HepG2 HNF4a transactivation reporter, mRNA readout. In outline:
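Transfected HepG2 reporter cells are dosed for 24 h; reporter RNA is reverse-transcribed, amplified, fluorescently labelled and HpaI-digested before CE sizing. Positive-direction fit against DMSO.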

A short description of assay [18]: ATG_M_32_TRANS: Attagene TRANS-FACTORIAL HepG2 Assay for M32 Transcription Factor (Internal Marker) (AID 2282984; active = hit-call score of the fitted dose curve at least 0.9, where 1 is the maximum;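 also: transcript level of a background control reporter unit measured by RT-PCR and capillary electrophoresis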). Particulars: HepG2 Attagene TRANS M32 internal marker reporter. In outline: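 Using transiently transfected HepG2 cells exposed to test chemicals for 24 h, reporter transcripts are converted to labelled cDNA fragments and quantified by capillary electrophoresis. DMSO defines the activity baseline.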

SMILES strings stand for the structures. Records with an inconclusive call do not appear. Calls of active or inactive are those of the source. The calls were made as follows, unless noted: active = hit-call score of the fitted dose curve at least 0.9, where 1 is the maximum; inactive = score below 0.9.

As a reminder, the AC50 is the midpoint of the concentration-response curve, whichever way the signal moves.

Nuclear receptor subfamily 4 group A member 2 (Homo sapiens), sequence (P43354 whole entry, looked up): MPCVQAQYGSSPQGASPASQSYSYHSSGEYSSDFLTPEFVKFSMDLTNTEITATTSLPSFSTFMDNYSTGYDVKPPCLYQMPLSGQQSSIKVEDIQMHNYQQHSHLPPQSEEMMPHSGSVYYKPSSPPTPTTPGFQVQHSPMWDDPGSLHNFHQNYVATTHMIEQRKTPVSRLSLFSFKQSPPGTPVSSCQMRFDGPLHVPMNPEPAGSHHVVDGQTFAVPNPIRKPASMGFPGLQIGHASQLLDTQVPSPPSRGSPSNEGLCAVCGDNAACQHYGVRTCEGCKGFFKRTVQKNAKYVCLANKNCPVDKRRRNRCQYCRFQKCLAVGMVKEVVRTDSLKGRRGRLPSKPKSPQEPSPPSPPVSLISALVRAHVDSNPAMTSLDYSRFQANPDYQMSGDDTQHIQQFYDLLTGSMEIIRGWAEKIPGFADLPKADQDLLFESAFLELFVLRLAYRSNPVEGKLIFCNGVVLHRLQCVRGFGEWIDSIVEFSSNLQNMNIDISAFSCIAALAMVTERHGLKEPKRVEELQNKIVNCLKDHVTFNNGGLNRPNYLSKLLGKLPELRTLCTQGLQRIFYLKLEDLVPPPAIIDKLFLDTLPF
Hepatocyte nuclear factor 4-alpha (Homo sapiens), sequence (P41235 whole entry, looked up): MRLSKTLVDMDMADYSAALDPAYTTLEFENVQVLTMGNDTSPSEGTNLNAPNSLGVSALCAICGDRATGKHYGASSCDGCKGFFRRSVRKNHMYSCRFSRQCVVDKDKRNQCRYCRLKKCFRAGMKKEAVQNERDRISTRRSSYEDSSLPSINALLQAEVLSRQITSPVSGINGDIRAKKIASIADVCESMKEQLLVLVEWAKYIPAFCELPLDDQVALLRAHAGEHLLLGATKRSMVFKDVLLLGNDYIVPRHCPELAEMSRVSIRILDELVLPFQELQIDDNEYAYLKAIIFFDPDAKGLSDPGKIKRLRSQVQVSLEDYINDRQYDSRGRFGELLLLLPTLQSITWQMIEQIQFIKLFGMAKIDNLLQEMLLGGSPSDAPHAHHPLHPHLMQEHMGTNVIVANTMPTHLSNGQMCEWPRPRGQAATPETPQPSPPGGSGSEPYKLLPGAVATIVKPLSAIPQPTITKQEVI
Oxysterols receptor LXR-beta (Homo sapiens), sequence (P55055 whole entry, looked up, the tested form may be a part): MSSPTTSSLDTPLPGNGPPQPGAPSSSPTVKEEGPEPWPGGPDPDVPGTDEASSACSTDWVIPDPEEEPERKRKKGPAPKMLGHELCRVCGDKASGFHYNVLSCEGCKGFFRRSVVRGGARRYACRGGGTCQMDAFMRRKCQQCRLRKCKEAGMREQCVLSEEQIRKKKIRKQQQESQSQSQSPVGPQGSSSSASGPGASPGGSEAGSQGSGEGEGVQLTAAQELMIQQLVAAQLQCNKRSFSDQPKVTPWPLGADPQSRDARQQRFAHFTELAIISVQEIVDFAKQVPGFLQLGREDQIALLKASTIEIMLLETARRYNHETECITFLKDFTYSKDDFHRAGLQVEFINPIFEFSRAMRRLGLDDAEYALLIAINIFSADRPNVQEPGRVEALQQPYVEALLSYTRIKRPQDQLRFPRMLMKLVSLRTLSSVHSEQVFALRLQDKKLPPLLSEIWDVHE
Cellular tumor antigen p53 (Homo sapiens), sequence (P04637 whole entry, looked up): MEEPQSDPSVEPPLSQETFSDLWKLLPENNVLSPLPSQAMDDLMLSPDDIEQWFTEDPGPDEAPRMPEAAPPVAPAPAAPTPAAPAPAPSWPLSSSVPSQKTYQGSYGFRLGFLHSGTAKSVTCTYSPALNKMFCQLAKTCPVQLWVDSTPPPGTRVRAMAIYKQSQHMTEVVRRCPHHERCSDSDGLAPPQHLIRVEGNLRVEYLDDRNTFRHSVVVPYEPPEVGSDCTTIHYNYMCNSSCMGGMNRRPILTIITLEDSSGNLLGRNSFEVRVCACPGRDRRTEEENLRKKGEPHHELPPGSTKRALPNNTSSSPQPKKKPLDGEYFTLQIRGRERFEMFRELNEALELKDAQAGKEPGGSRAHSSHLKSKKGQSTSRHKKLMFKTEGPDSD
Transcriptional activator Myb (Homo sapiens), sequence (P10242 whole entry, looked up): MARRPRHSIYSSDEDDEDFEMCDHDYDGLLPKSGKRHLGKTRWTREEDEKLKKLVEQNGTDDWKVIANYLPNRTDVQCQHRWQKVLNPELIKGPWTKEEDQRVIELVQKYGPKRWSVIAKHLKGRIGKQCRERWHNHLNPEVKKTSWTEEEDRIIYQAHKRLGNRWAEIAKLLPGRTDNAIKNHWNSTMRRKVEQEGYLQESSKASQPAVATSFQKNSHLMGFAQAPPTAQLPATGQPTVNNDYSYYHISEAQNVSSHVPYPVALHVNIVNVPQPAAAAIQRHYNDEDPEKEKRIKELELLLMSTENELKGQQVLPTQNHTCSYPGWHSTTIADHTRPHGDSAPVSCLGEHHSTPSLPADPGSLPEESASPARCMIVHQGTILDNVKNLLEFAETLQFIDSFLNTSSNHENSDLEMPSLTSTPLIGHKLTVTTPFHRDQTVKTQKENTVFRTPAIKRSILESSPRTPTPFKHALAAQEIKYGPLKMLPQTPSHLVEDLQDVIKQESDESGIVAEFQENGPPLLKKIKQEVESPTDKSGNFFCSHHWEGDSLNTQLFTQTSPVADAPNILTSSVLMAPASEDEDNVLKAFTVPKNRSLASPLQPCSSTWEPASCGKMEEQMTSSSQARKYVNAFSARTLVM
Myc proto-oncogene protein (Homo sapiens), sequence (P01106 whole entry, looked up): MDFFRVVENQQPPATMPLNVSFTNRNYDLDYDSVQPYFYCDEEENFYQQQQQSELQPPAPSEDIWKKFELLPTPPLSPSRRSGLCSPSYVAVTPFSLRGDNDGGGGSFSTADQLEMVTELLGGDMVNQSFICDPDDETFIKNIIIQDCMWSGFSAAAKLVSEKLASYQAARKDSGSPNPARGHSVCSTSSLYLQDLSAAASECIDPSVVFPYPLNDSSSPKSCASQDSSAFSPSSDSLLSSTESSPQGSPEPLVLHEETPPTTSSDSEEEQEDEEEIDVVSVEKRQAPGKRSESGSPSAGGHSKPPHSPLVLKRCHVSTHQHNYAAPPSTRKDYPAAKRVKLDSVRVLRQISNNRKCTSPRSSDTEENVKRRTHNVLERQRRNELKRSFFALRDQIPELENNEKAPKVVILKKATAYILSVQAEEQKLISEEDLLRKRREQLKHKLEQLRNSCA

In the case of `Nc1cccnc1N`, the compound was classed as inactive in assay [1], in assay [2], in assay [3], in assay [4], in [5] and in assay [6]. Moreover, the call in assay [8] and in assay [9] was inactive. In addition, in [7], the AC50 was 17.9 µM (active).

For `O=C(Cl)C(F)(F)C(F)(F)C(F)(F)C(F)(F)C(F)(F)C(F)(F)C(F)(F)F`, the call in assay [10], in assay [11], in assay [12], in [2], in assay [3] and in assay [4] was inactive. The result in [5], in assay [6], in assay [8], in assay [9], in assay [14] and in assay [15] was inactive. Moreover, the outcome in assay [16] was inactive. Also, the AC50 in [13] was 38.9 µM (active); in [7], 49 µM (active).

As for `N#CCCOCCC#N`, the result in [10], in assay [11], in [17], in assay [12], in assay [18] and in assay [2] was inactive. In addition, the call in assay [3], in [4], in [5], in [6], in assay [7] and in assay [8] was inactive. For the same compound, the outcome in [9] was inactive.

As to `O=C1c2c(O)ccc(Nc3ccc(CCO)cc3)c2C(=O)c2c([N+](=O)[O-])ccc(O)c21`, the result in assay [10], in assay [11], in [17], in assay [12], in assay [18] and in assay [2] was inactive. Also, the call in [3], in [4], in assay [5], in [8] and in assay [9] was inactive. Besides, the AC50 in [13] is 30.4 µM (active); in [7], 6.59 µM (active); in assay [14], 0.7 µM (active); in assay [15], 4.7 µM (active); in [16] it was 23.2 µM (active).

`O=C=NCc1cccc(CN=C=O)c1`: the compound was called inactive in assay [10], in assay [11], in assay [17], in [12], in assay [13] and in assay [2]. Further, the result in assay [3], in [4], in [5], in assay [6], in [7] and in assay [8] was inactive. Further, the outcome in assay [14], in [15] and in [16] was inactive.

In the case of `CCCCOC(=O)[C@H](C)O`, the outcome in assay [17], in assay [18], in assay [13], in assay [2], in assay [3] and in [4] was inactive. Besides, the compound was classed as inactive in assay [5], in assay [6], in assay [7], in assay [8] and in assay [9].

Turning to `C#CC(O)CCC` (configuration not stated), the outcome in assay [10], in assay [11], in assay [12], in assay [18], in assay [13] and in assay [2] was inactive. For the same compound, the call in assay [3], in [4], in assay [5], in assay [6], in assay [7] and in [8] was inactive. Moreover, the result in assay [9] was inactive.
